High-throughput results: PubChem BioAssay, The Scripps Research Institute Molecular Screening Center
Compounds with a hit are over-represented: about 5.7% of the library has one in this group of screens.
hgDAF12 agonist: agonists of H. glycines DAF-12 nuclear receptor; 1.8% of 370,000 active; HEK293 GAL4-hgDAF12 UAS-luciferase reporter, agonist luminescence; normalized to butyrate control; activation, % at 6.8 µM;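 active means activation above a cutoff set at the mean of all screened compounds plus 3 SD, cut at about 10% in these data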;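 further: 0% = DMSO wells and 100% = sodium butyrate wells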
AHR act: activators of human aryl hydrocarbon receptor | P35869 | activation, % at 5 µM | 2.5% of 320,000 active | AHR-responsive luciferase reporter cells, luminescence | AID 2796; in the data active means activation above about 47%;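 further: 0% = vehicle wells and 100% = reference agonist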
ssDAF12 agonist: activators of S. stercoralis DAF-12 nuclear receptor; HEK293 ssDAF-12/GRIP1 lit1-tk-luc reporter, luminescence; % of 3 µM dafachronic acid response; activation, % at 6.8 µM; 1% of 370,000 active;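 active means activation above the mean over all tested compounds plus 3 SD, cut at about 0.9% in these data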;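 further: 0% = DMSO-only wells and 100% = 3 µM delta7-dafachronic acid wells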
DAX1 inh-1: NR0B1 (DAX1) inhibition. P51843. 0.99% of 340,000 active. inhibition, % at 6.75 µM. HEK293 Gal4-DAX1 luciferase reporter, luminescence;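 active means inhibition above the mean over all tested compounds plus 3 SD, cut at about 4.2% in these data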;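 further: 0% = DAX1-transfected cells with DMSO and 100% = empty-vector control cells with DMSO; inhibition shows as a rise in luminescence from relieved DAX1 repression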
Target sequence (P51843 207-470 limits assumed): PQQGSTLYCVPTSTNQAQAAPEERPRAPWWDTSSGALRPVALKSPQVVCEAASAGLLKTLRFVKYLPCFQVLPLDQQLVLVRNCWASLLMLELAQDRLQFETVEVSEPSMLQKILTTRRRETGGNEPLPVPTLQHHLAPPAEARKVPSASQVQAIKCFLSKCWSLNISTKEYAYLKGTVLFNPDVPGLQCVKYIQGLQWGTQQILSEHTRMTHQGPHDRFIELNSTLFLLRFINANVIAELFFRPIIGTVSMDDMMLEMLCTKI
hcDAF-12 act: H. contortus DAF-12 activation, primary screen; HEK293 hcDAF-12 lit1-tk-luc reporter, luminescence; 0% DMSO, 100% Δ7-dafachronic acid; activation, % at 6.8 µM; 1.4% of 370,000 active;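 active means activation above the mean of all tested compounds plus 3 SD, cut at about 5.5% in these data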;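 further: 100% = response to 3 µM Δ7-dafachronic acid high control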
DAX1 inh-2: blocks DAX1 repression of SF-1 activated StAR promoter; HEK293T StAR-luciferase reporter, SF-1/DAX-1 repression relief; inhibition, % at 6.8 µM; 1.1% of 370,000 active;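 active means inhibition above the mean over all tested compounds plus 3 SD, cut at about 3.6% in these data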;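 further: 0% = DAX-1 cells with DMSO and 100% = cells lacking DAX-1 with DMSO; higher inhibition means more luminescence from relief of DAX-1 repression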
LXR ag: LXR-beta agonism as hcDAF-12 counter-screen | shares compounds with hcDAF-12 act | HEK293 Gal4-LXR tk-luc reporter, luminescence, 24 h; normalized: DMSO 0%, positive control 100% | activation, % at 6.8 µM | 3,400 tested, under 10 active | AID 743027;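 active means mean percent activation of the reporter above a cutoff set as the average over tested compounds plus their standard deviation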
hcDAF12 ag: hcDAF-12 agonism, confirmation assay; activation, % at 6.8 µM; 61% of 3,400 active; HEK293 hcDAF-12 lit1-tk-luc reporter, luminescence; % of Δ7-dafachronic acid response; shares compounds with hcDAF-12 act;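 active means mean activation across triplicate tests above the threshold derived from the earlier primary screen, cut at about 5.5% in these data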;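 further: 0% = DMSO only wells and 100% = 3 µM Δ7-dafachronic acid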
The depositor's hits bear a star; . = not tested or not shown.

SMILES	hgDAF12 agonist	AHR act	ssDAF12 agonist	DAX1 inh-1	hcDAF-12 act	DAX1 inh-2	LXR ag	hcDAF12 ag
O=C(O)C1CCCCC1C(=O)NCc1cn2ccccc2n1 (stereo not given)	1	7	-1	0	-1	0	.	.
CCN(CC)CCCNC(=O)c1cc2c(-c3ccc(Cl)cc3)nn(C)c2s1	1	54*	0	5.5*	6.6*	2	0	6.7*
CCc1cc2c(Sc3nc4ccccc4s3)ncnc2s1	-9	32	-1	-1	-3	-1	.	.
CCCCN(C(=O)c1cc2ccccc2o1)c1c(N)n(CCC)c(=O)[nH]c1=O	1	-2	-2	0	-1	0	.	.
CC(C)CCNC(=O)C(c1ccncc1)N(Cc1cccs1)C(=O)Cn1nnc(-c2ccc(F)cc2)n1 (stereo not given)	-2	6	0	-3	1	-1	.	.
CC(C)c1ccc(Nc2nc(CC(=O)O)cs2)cc1	22*	9	1	3	9.4*	3	1	6.0*
Cc1ccc(-c2noc(-c3ccccc3F)n2)cc1	12*	13	2.1*	2	17*	3.7*	2	13*
Clc1ccccc1-c1cc2nc(NCCCn3ccnc3)ccn2n1	8	.	0	.	7.2*	1	1	3
N/C(=N\OC(=O)c1ccc(Br)cc1)c1ccncc1	2	-7	-1	-1	0	0	.	.
O=C(O)CC1(CC(=O)NCc2cc(F)cc3c2OCOC3)CCCCC1	-2	-1	-1	3	0	0	.	.
CN1C(=O)C2(OCC(C)([N+](=O)[O-])CO2)c2ccccc21 (stereo not given)	0	1	0	0	1	0	.	.
Cc1ccc(C)c(N=Nc2nc3ccccc3n2C)c1	8	62*	1.2*	2	12*	0	1	13*
COc1ccccc1N1C(=O)CC(N(O)c2ccccc2)C1=O (stereo not given)	1	4	0	2	6.7*	0	0	3
CCc1cc(C(=O)Nc2ccc(C)cc2Br)cs1	12*	2	1.6*	1	9.1*	3.7*	1	12*
O=C(Nc1ccc2c(c1)OCO2)c1ccc(Br)o1	13*	129*	0	1	9.0*	3	0	5
Cc1[nH]c2ccccc2c1/C=N/Nc1nc(Nc2ccc(F)cc2)nc(N2CCOCC2)n1	3	39	0	2	6.8*	1	0	2
COc1ccccc1C(=O)NC(=S)Nc1ccccc1N1CCCC1	-2	53*	0	2	7.1*	-2	0	7.6*
NCCS	-2	-1	-1	0	1	0	.	.
O=C(NCCc1ccccc1)c1nc2ncccn2n1	-3	1	0	0	-2	0	.	.
COc1ccc(/C(N)=N/OC(=O)CC2CCCCC2)cc1OC	5	2	-1	1	-1	-1	.	.
Cc1c(O)ccc(/C=N/Nc2ncccc2[N+](=O)[O-])c1O	10	7	1.2*	0	7.5*	1	2	6.0*
O=CN1Cc2[nH]c3ccccc3c2N(c2ccc(Cl)cc2)C1=O	2	65*	1.1*	-1	7.0*	0	0	3
O=C(Nc1nccs1)C(=O)c1c[nH]c2ccccc12	9	59*	1.8*	1	6.5*	3	1	8.0*
O=C(NC(=S)Nc1ccccc1)c1cncc(C#Cc2ccccc2)c1	-1	3	-1	2	-2	0	.	.
CCOC(=O)c1c(C)[nH]c(C)c1S(=O)(=O)NCCc1ccco1	1	3	-1	1	-2	-2	.	.
SMILES	hgDAF12 agonist	AHR act	ssDAF12 agonist	DAX1 inh-1	hcDAF-12 act	DAX1 inh-2	LXR ag	hcDAF12 ag
CCC(C(=O)NCC1CCCO1)N(C(=O)c1snc(C(N)=O)c1N)c1ccc(Cl)cc1 (stereo not given)	0	1	-1	-1	-1	0	.	.
O=C1CCCC2=C1Sc1ccccc1N2	-1	16	-1	.	7.8*	0	0	4
CC(=O)N=c1sc2c3ccccc3ccc2n1C	4	18	1	-1	7.5*	-1	0	3
Nc1nc(-c2ccc3c(c2)OCCO3)cs1	6	11	-1	2	4	2	.	.
O=C(/C=C/Nc1ccc(Nc2ccccc2)cc1)c1cccs1	1	.	-1	2	-1	-1	.	.
COC(=O)[C@]12C[C@H](CC(=O)NCCCN3CCCC3=O)C(=O)N(Cc3ccc4c(c3)OCO4)C1=C[C@H](COCc1ccccc1)O[C@@H]2C	1	.	-1	.	2	0	.	.
CCN(CC)S(=O)(=O)c1ccc(C(C)NC(=O)Cc2c[nH]c3ccccc23)cc1 (stereo not given)	2	5	0	0	1	1	.	.
CCOC(=O)N1N=C(c2ccc(C)cc2)CC1(O)C(F)(F)F (stereo not given)	11*	5	0	-1	8.1*	4.3*	1	8.0*
CC(C)(C)c1ccc(SCCc2ccccn2)cc1	7	2	0	4	5	1	.	.
COC(=O)CNC(=O)c1ccccc1	2	0	-1	3	-1	-1	.	.
O=C(CSc1nc2cc(Cl)ccc2s1)c1ccco1	3	32	0	2	9.7*	2	0	3
Cc1cc(C)n(-c2nc(C)nc3c2cnn3-c2ccccc2)n1	-1	49*	0	1	10*	0	0	7.8*
O=C1Nc2ccccc2Cc2ccccc21	0	.	-1	-1	0	-1	.	.
Oc1ccccc1OCc1nc2ccccc2s1	11*	-8	1.4*	2	7.1*	3	1	6.2*
COc1ccccc1CNC(=O)C(Cc1c[nH]c2ccccc12)NC(=O)OCc1ccccc1 (stereo not given)	-6	24	-2	-2	-3	-1	.	.
